GLP1R inv ag: acts as inverse agonist at human GLP-1 receptor; HEK293 GLP-1R CRE-luciferase, luminescence, 24 h; GLP-1R form is constitutively active; 410,000 compounds, 1.6% hits; Potency, µM (top dose mostly 38.3 µM), usual class: inhibitors; AID 624417; also: nearly all actives have a fitted effect of over 55% in size
Target sequence (P43220 whole entry, looked up): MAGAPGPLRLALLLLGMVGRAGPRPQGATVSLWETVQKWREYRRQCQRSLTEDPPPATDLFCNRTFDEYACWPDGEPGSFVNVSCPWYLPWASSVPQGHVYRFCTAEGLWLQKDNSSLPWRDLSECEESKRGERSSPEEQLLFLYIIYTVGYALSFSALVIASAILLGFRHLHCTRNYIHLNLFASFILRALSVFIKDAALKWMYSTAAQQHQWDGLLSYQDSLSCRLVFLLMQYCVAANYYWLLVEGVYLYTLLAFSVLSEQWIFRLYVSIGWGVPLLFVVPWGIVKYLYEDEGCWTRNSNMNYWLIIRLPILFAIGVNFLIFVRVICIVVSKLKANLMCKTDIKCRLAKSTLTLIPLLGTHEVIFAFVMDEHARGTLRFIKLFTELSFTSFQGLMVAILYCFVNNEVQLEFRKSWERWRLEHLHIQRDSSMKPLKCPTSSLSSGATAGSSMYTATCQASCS
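Constitutively active GLP-1R drives a cAMP-responsive luciferase in stably transfected HEK293 cells; test compounds are added after overnight (12 h) attachment and left 24 hr, and signal loss in luminescence marks inhibition.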
HEK293 tox: cytotoxicity counter-screen for GLP-1 receptor inverse agonists; HEK293 cAMP-luciferase reporter cells, luminescence, 24 h; Potency, µM (titrated, usually from 38.3 µM), most hits filed as inhibitors; 410,000 compounds, 0.13% hits;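 also: loss of luciferase light is scored as toxicity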
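Compound-treated cells are incubated 24 hr at 37 deg C under 5% CO2 after a 12 hour attachment period, then luciferase detection reagent is added and luminescence is measured following 12 min at room temperature; lowered signal indicates toxicity.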
GLP1R ag: GLP-1 receptor (human) agonism; P43220; HEK293 GLP-1R CRE-luciferase, luminescence, 4-6 h; cells express a hypersensitive GLP-1R form; 380,000 compounds, 0.007% hits; AID 624172; Potency, µM (titrated, usually from 45.6 µM), usual class: activators
Large screens that a line does not name were inactive. Shown are actives, neighbours in structure and some others; about 1.7% of the full set was active somewhere. Calls follow the shape of the dose curve; as a rule, active = well fitted curve in the direction sought with a large enough effect; inconclusive = small, poorly fitted or top-dose-only effect, or another doubt; inactive = no such curve, though single readings can be large; an effect the other way counts as inactive or inconclusive.

COc1cc(-c2nnc(SCC(=O)N(Cc3ccccc3)C(C)(C)C)o2)cc(OC)c1OC	GLP1R inv ag inconclusive
COc1ccc(OC)c(CNC(=O)Cc2ccc(NC(=O)N3CCCCc4ccccc43)cc2)c1	none (no result: GLP1R ag)
CSc1ccc(CCNC(=O)c2cc3cc4cc(C)ccc4nc3s2)cc1	none (no result: GLP1R ag)
COc1ccccc1-c1csc(Nc2ccc(Oc3ccccc3)cc2)n1	GLP1R inv ag inconclusive, GLP1R ag inconclusive
CCOc1ccccc1N1CCN(c2ncnc3scc(-c4ccc(OC)cc4)c23)CC1	GLP1R inv ag inconclusive
CCN(CC)c1nc2ccccc2n(Cc2cccc(OC)c2)c1=O	GLP1R inv ag 3.55µM
CCCNCC1C(Oc2ccc(Cl)cc2Cl)C(=O)N1c1cccc(C)c1C (stereo not given)	GLP1R inv ag inconclusive, HEK293 tox inconclusive
CC1(NC(=O)CCc2ccccc2)CCN(CCCc2ccccc2)C1=O (stereo not given)	none
COc1cccc(N/C(SCc2ccccc2C)=C(/C#N)C(=O)NCc2cccs2)c1	GLP1R inv ag 7.1µM
Cn1c(SCc2ccccc2Cl)nc2c1c(=O)[nH]c(=O)n2C	none
CC(C)(C)OC(=O)CNC(=O)c1[nH]cnc1C(=O)NCC(=O)OCc1ccccc1	none
Cc1nn(Cc2c(F)c(F)c(F)c(F)c2F)c(C)c1NC(=O)c1ccc(COc2ccccc2Cl)cc1	none
COc1ccc(C2C(C#N)=C(N)N(N(C)C)C3=C2C(=O)CC(C)(C)C3)cc1OC (stereo not given)	none
CC(C)(C)c1ccc(C(=O)NC2(C(F)(F)F)NC(=O)N(CCc3ccccc3)C2=O)cc1 (stereo not given)	GLP1R inv ag 13µM
CCc1ccc(NC(=O)CN(C(=O)N2CCN(CC)CC2)S(=O)(=O)c2ccc(C)cc2)cc1	none
N=c1n(CCN2CCCC2)c2ccccc2n1CC(O)c1ccco1 (stereo not given)	none
CC(C)(C)NC[C@@H](O)COc1ccccc1C1CCCC1	none (no result: GLP1R inv ag, HEK293 tox)
CC(=O)Nc1ccc(OC(=O)c2ccccc2OC(C)=O)cc1	none (no result: GLP1R inv ag, HEK293 tox)
Cc1ccc(-n2nnnc2SCC(=O)Nc2cc(C)on2)c(C)c1	HEK293 tox inconclusive
CCCCn1c(N)c(N(CCOC)C(=O)COC(=O)COc2cc(C)c(Cl)cc2C(C)C)c(=O)[nH]c1=O	GLP1R inv ag 10µM
CC(C)c1cc2c(cc1S(=O)(=O)O)[C@@]1(C)CCC[C@@](C)(C(=O)O)[C@@H]1CC2	none (no result: GLP1R inv ag, HEK293 tox)
S=C(NCCCN1CCOCC1)N1CCN(c2nc(-c3ccccc3)cs2)CC1	GLP1R inv ag inconclusive
COC(=O)C(Nc1ccccc1Cl)(c1cc(C)c(O)c(C)c1)C(F)(F)F (stereo not given)	GLP1R inv ag 4.5µM, HEK293 tox inconclusive
COc1cc(C(=O)NC(C)C2CC3CCC2C3)cc(OC)c1OC (stereo not given)	none
CC1=C(C(=O)OCc2ccc3c(c2)OCO3)C(c2ccccc2)NC(=O)N1 (stereo not given)	GLP1R inv ag 3.16µM, HEK293 tox inconclusive
O=C(CCCN1C(=O)/C(=C/c2ccccc2Cl)SC1=S)N1CCCC1	GLP1R inv ag 10µM, HEK293 tox inconclusive
CC(C)CN=C(NS(=O)(=O)c1ccccc1)C(Cl)(Cl)Cl	GLP1R inv ag 7.94µM
COc1ccc(C)cc1NC(=O)N1CCN(c2cc(-c3noc(C)n3)ccc2C)CC1	GLP1R inv ag inconclusive
Cn1c(CN2CCCC2)nc2cc(NS(=O)(=O)c3ccc(Cl)cc3)ccc21	GLP1R inv ag 4µM
CCc1ccc(OCCCSc2nc(-c3ccc(C(C)(C)C)cc3)nc3cc(=O)[nH]n23)cc1	none (no result: GLP1R ag)
CCCCNS(=O)(=O)CCNCc1ccco1	none
O=S(=O)(c1cccc(Cl)c1Cl)N1CCN(C(=S)NCCCN2CCOCC2)CC1	GLP1R inv ag 7.1µM
CC(C)c1ccc(NC(=O)C(c2ccc3c(c2)OCO3)N2CCN(C(=O)c3ccco3)CC2)cc1 (stereo not given)	GLP1R inv ag 10µM
CNS(=O)(=O)c1cn(CC(=O)Nc2ccc(F)cc2F)cc1S(=O)(=O)NC	none (no result: GLP1R ag)
CSc1cccc(NC(=S)N(CCC(C)C)C2CCN(C(C)=O)CC2)c1	GLP1R inv ag inconclusive
CN1CCN(c2ccc3c(c2)C2CC3CCN2C(=O)OCc2ccccc2)CC1 (stereo not given)	GLP1R inv ag 10µM
CC(C)c1ccccc1-n1c(SCC(=O)c2ccc3c(c2)NC(=O)CO3)nc2ccccc2c1=O	GLP1R inv ag 10µM
O=C(OCc1ccccc1)N1CCC2CC1c1cc(N3CCOCC3)ccc12 (stereo not given)	GLP1R inv ag inconclusive
COc1ccc(CNC(=O)CCc2ccc(S(=O)(=O)N3CCCCCC3)cc2)cc1	none
O=C(OCCO)c1ccccc1O	none (no result: GLP1R inv ag, HEK293 tox)
CCOc1cc(N2CCOCC2)c(OCC)cc1NC(=O)CSc1ccccc1C(=O)O	none
CCC(=O)N(Cc1cc(=O)[nH]c2ccccc12)c1ccccc1	none
COc1cc(CN2CCN(c3cccc(Cl)c3)CC2)cc(OC)c1OC	GLP1R inv ag 5µM, HEK293 tox inconclusive
Fc1ccc(COc2ccc(Br)cc2CNCc2ccncc2)cc1	GLP1R inv ag inconclusive
O=C(Nc1cccc(Cl)c1Cl)c1ccc2c(c1)N(Cc1cccc(Cl)c1)C(=O)c1ccccc1S2(=O)=O	none
COC(=O)NCC(c1ccco1)N1CCN(c2ccc(F)cc2)CC1 (stereo not given)	none
O=C(OCC(=O)N(CCc1ccccc1)Cc1ccccc1)c1ccccc1O	GLP1R inv ag 10µM
CCOc1cccc(CN2CCCC(N3CCN(c4cccc(Cl)c4)CC3)C2)c1O (stereo not given)	GLP1R inv ag 10µM
Cn1c(=O)n(C)c2cc(N3CCOCC3)c(NC(=O)c3ccc(Cl)cc3)cc21	none (no result: GLP1R ag)
O=S(=O)(NCC(c1ccco1)N1CCN(c2ccc(F)cc2)CC1)c1ccc(F)cc1 (stereo not given)	GLP1R inv ag 10µM
OC[C@H]1O[C@@H](n2cnc3c2NC=NC[C@H]3O)C[C@@H]1O	none (no result: GLP1R inv ag, HEK293 tox)
O=C(N/N=C/c1ccccc1)c1ccc(OCc2ccccc2)cc1	none
Cc1ccc(OCC(=O)NNC(=O)C(C)Sc2ncnc3sc(C)c(C)c23)cc1 (stereo not given)	none
O=C1NC[C@H](c2ccccc2)OC(=O)[C@@H](Cc2ccc(F)cc2)C/C=C\C[C@H]1CC(=O)N(CCO)Cc1ccccc1	none
c1ccc(CSc2ccc(-c3cccnc3)nn2)cc1	none
CCCCN1CC(COCc2ccccc2)Oc2cccc(Oc3ccccc3)c2S1(=O)=O (stereo not given)	GLP1R inv ag inconclusive
Cc1cccc(NCC(=O)N/N=C\c2c[nH]c3ccccc23)c1	GLP1R inv ag 10µM, HEK293 tox inconclusive
COc1ccc(NC(=O)CC2C(=O)N(c3ccccc3)C(=O)N2C2CCCCC2)cc1 (stereo not given)	none
CCCN(C(=O)COC(=O)CCOc1ccccc1C)c1c(N)n(Cc2ccccc2)c(=O)[nH]c1=O	none
Cc1ccc(Sc2c(C)nn(-c3ccccc3)c2OC(=O)C(C)(C)C)cc1	none (no result: GLP1R ag)
CC1CCN(S(=O)(=O)c2ccc(NC(=O)C3CCN(C(=O)c4ccco4)CC3)cc2)CC1	GLP1R inv ag 2.8µM
OC(CNCCc1ccc(Cl)cc1)COc1cc(Cl)ccc1Cl (stereo not given)	GLP1R inv ag 10µM, HEK293 tox inconclusive

Compound activity deposited in PubChem BioAssay by National Center for Advancing Translational Sciences (NCATS).
